Whole data set: some 35,000 sequences, median “fluorescence intensity (a.u.)” near 10,000, cut for the highest 2% near 52,000. The entries come from a sample that favours the highest values as a whole.

This assay concerns the target T1, OsWOX13 (Oryza sativa, UniProt Q5QMM3 1-267).
T1 sequence: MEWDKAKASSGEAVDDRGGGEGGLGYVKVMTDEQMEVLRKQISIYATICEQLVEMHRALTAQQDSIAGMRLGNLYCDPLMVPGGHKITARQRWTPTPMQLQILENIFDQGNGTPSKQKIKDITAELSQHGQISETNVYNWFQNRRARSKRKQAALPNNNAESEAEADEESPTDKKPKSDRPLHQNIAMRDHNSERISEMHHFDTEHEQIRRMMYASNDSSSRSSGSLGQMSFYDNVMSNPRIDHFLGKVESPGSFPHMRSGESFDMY
The assay can be described thus: protein-binding microarray (RPBM); PBS, 2% BSA, 51.3 ng/ul salmon testes DNA, 50 uM zinc acetate, 200 nM TF, 25 C, 1 h; high values mean tight binding. The settings on record: protein: recombinant; tags: N-terminal polyhistidine and DsRed monomer fusion (pET32a); label: CyDye5-dUTP incorporated in the synthesized complementary strand; 3' TTTTT single-stranded linker to array surface; dsDNA, one strand shown. Put shortly: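 Binding signal is reported as fluorescence intensity per feature (arbitrary units) from an Axon 4000B scanner. Incubation used 200 nM of each Ni–NTA-purified, N-terminally polyhistidine- and DsRed-fused transcription factor from E. coli BL21-CodonPlus on a double-stranded custom Agilent array for 1 h at 25 °C, with 50 µM zinc acetate in the buffer, followed by washing.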
With “TGATGGGAAAACTTTAAAATTAATTTTGAATTTAAGGTTGCGGAGTCACCTAGTGCAG”, the binding signal is 4960 fluorescence intensity (a.u.).
In the case of “CCCAAATAGAAGTAGAATTGAGACACTGAGTGGTGCAAAGCGGAGTCACCTAGTGCAG”, the binding signal is 3400 fluorescence intensity (a.u.).
In the case of “CCCTTGTTTCTGTTTTGATTGCAACCTAAGAGACTCTTGACGGAGTCACCTAGTGCAG”, the binding signal is 6270 fluorescence intensity (a.u.).
As to “TGCTTTGATTTTACGTCACATACACATGGTGATGCTTCAACGGAGTCACCTAGTGCAG”, the binding signal was 6250 fluorescence intensity (a.u.).
On to “TATGAATTGGCTATTAAATTGACTATAAATGATTTAGAGCCGGAGTCACCTAGTGCAG”, for which the binding signal is 37200 fluorescence intensity (a.u.).
Take “TCTCTGTGATTGAAACCTTGTCTCTGAAATGCTTGAGGGCCGGAGTCACCTAGTGCAG”: the binding signal is 55400 fluorescence intensity (a.u.).
Next, “CAGGCTGCTTAATTACATATATCTAGATATATATATTATTCGGAGTCACCTAGTGCAG”: 3870 fluorescence intensity (a.u.); “CCTGATTGCGTGTTGATTTGACAATATGGTGCTACAGTAACGGAGTCACCTAGTGCAG”: 54300 fluorescence intensity (a.u.); “CTTGATTGACGACCATCTCGTGGTTACCAATTCCATCACCCGGAGTCACCTAGTGCAG”: 60000 fluorescence intensity (a.u.).
On to “TATTGATTTAATGAAACTAATTTGGTATTATAAATATTACCGGAGTCACCTAGTGCAG”, for which the binding signal is 32200 fluorescence intensity (a.u.).
Next, “ATTATTTGTGATTTGATTGCTAGTGATTTGAACTAATGGCCGGAGTCACCTAGTGCAG”: 64300 fluorescence intensity (a.u.).
As for “GAGTTATGATTTGTTACAATAATTGTAACTTATTGTAAAGCGGAGTCACCTAGTGCAG”, the binding signal is 27900 fluorescence intensity (a.u.).
Take “GAGCAGATGATTAGTGAAGGTGTAACCCCTAACATCGTTACGGAGTCACCTAGTGCAG”: the binding signal is 12900 fluorescence intensity (a.u.).
Then “AATATTGATGCTTAAATTTCTTTCGAAGATCCTATGGAAGCGGAGTCACCTAGTGCAG”, with 3840 fluorescence intensity (a.u.).
For the sequence “TGATGATTGGTTTCTTGGCCAATGGTTTGGTTGTTGTTTTCGGAGTCACCTAGTGCAG”, the binding signal is 23100 fluorescence intensity (a.u.).
As for “AAACTTGATGGAATTCTTTAAATGTTCGATTGCTGGAGAGCGGAGTCACCTAGTGCAG”, the binding signal was 16700 fluorescence intensity (a.u.).
Regarding “ATGTTCTTTCTTGATTAGACCATCTGATGCTTTGCGCAGTCGGAGTCACCTAGTGCAG”, the binding signal is 4480 fluorescence intensity (a.u.).
Then “AAATTAACTTAATTAATAAGTTGAGCAGCCTGTAGGCCTTCGGAGTCACCTAGTGCAG”, with 17500 fluorescence intensity (a.u.).
Then “CATAACTAATTAGTAACACAAAGAATATTGATTAGATGATCGGAGTCACCTAGTGCAG”, with 43100 fluorescence intensity (a.u.); and “TGTTGCTGTTGATTAGCTCTCACCTAATTTGTTGTGTATGCGGAGTCACCTAGTGCAG”, with 18100 fluorescence intensity (a.u.).
Then “GTGTATCATCTAGGTCCTAAATTGACACATCCCCTCTAGGCGGAGTCACCTAGTGCAG”, with 10100 fluorescence intensity (a.u.).
Regarding “GGCGTATTTCCCAATCATTGTGCGGTCCAAAACCATCGCCCGGAGTCACCTAGTGCAG”, the binding signal was 10000 fluorescence intensity (a.u.).
Take “CGTAATTGTTTAGTTGCAAAAGGATAAGCACCAAACCAAACGGAGTCACCTAGTGCAG”: the binding signal was 12400 fluorescence intensity (a.u.).
Regarding “CCCTCAATCAGCTGGTCGGCTGGTCGCACACACCACGTTCCGGAGTCACCTAGTGCAG”, the binding signal was 11500 fluorescence intensity (a.u.).
Next, “ATCCTTTTCTCCTTTTCTCGCAAAATCTCCAAAACCGCTTCGGAGTCACCTAGTGCAG”: 65500 fluorescence intensity (a.u.); “ATTATCCATTCAATCAAAACAAGCAGGACTACTAGAAAGCCGGAGTCACCTAGTGCAG”: 8940 fluorescence intensity (a.u.); “TTAATTATTTTGCTGACATGATTTGTTTTCATTTCGTTGACGGAGTCACCTAGTGCAG”: 24100 fluorescence intensity (a.u.).
On to “TAACTAATTATGTACTAACAAATTAGCTAGTCTACCATGCCGGAGTCACCTAGTGCAG”, for which the binding signal was 56600 fluorescence intensity (a.u.).
Next, “GCCTTAATTGATTAACCGTGTAACATCTTCCTCACGCACCCGGAGTCACCTAGTGCAG”: 65500 fluorescence intensity (a.u.); “TTCTAATCAAGCTTTCTGGTTAATTTCTCTATGAATTTAACGGAGTCACCTAGTGCAG”: 5250 fluorescence intensity (a.u.).
Then “GGAAATATGTTAATTAAAATAATGCAACCCTAATCAGCAACGGAGTCACCTAGTGCAG”, with 10500 fluorescence intensity (a.u.); and “AATTTACACTTAATTTGCTATTTGCTATACATGTTTTCTACGGAGTCACCTAGTGCAG”, with 10800 fluorescence intensity (a.u.); and “TCAATTGATTATTACTGCCGCTTACTGTCTCCTCTACTGCCGGAGTCACCTAGTGCAG”, with 53300 fluorescence intensity (a.u.).
Turning to “GGCTTTCCAGTTGATAAATCAATCATCATCCCCTTGATCGCGGAGTCACCTAGTGCAG”, the binding signal is 8410 fluorescence intensity (a.u.).
In the case of “TTGTATAAATTGGCTATTAGATTGGCTATAGATTAATTGGCGGAGTCACCTAGTGCAG”, the binding signal is 58900 fluorescence intensity (a.u.).
As to “GATCTAATTTGAAATGTGATAAATTGTTTTCAATAAATGGCGGAGTCACCTAGTGCAG”, the binding signal is 27700 fluorescence intensity (a.u.).
With “ACCAAATTAATTTATTAAACATAAAATTGAATATATTTTGCGGAGTCACCTAGTGCAG”, the binding signal was 46500 fluorescence intensity (a.u.).
As to “TCTGACCTGAAAGTCTCAATCAGACAGCTTTCGAAAAGGACGGAGTCACCTAGTGCAG”, the binding signal was 4260 fluorescence intensity (a.u.).
For “GCAAATGGATTGTACAACTATGGAAGGGGCAGGTTCGAGGCGGAGTCACCTAGTGCAG”, the binding signal is 5170 fluorescence intensity (a.u.).
Take “GTGATTGGGCTATTTGTAATGTTCAGATGGTGAACTGTGCCGGAGTCACCTAGTGCAG”: the binding signal was 27600 fluorescence intensity (a.u.).
Next, “CAAAAGTGTTCAATCAAATATGAAAATGAGTATAATGCAACGGAGTCACCTAGTGCAG”: 6990 fluorescence intensity (a.u.).
Regarding “TTGATTGATGTCATTTAAATTATCATTGGTCTTGGTGTATCGGAGTCACCTAGTGCAG”, the binding signal is 41100 fluorescence intensity (a.u.).
As to “TTACAGATTGGCCCCTGTATTTCTCTCTCTCGTCTCTCCTCGGAGTCACCTAGTGCAG”, the binding signal is 24800 fluorescence intensity (a.u.).
Then “GTTTGATTGGAGCAATGTCTCAATGGGTGAGAAGATGAGGCGGAGTCACCTAGTGCAG”, with 54300 fluorescence intensity (a.u.); and “GTACTAGTATTATTGATTGATACACTTGTGATGTCATGCCCGGAGTCACCTAGTGCAG”, with 30900 fluorescence intensity (a.u.); and “GTACAAAATTATCTAAAATTAACTACAAAATTATGTACTACGGAGTCACCTAGTGCAG”, with 12800 fluorescence intensity (a.u.).

The values above are taken from paper PMC7819943, “Rice protein-binding microarrays: a tool to detect cis-acting elements near promoter regions in rice”.
